The whole screen tested about 63,000 compounds, of which about 1,100 (1.7%) were called active.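 How the source made its calls: active means compounds whose percent cytotoxicity in the single-dose primary screen, scaled between solvent and toxic-drug controls, exceeds 50; inactive means the rest.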 The list comes from a sample in which actives are over-represented; it also holds similar structures and randomly drawn compounds. Results with a measured potency or affinity are listed apart.

Experimental findings from PubChem BioAssay AID431 (Sanford-Burnham Center for Chemical Genomics, 2006) are described below.

The assay in a line: cytotoxicity in KRAS-transformed pancreatic duct cells, primary screen, cell-based, fluorescence, HTS (AID 431).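 Further: 0% = DMSO solvent wells and 100% = doxorubicin-treated wells.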 The note with it: HPDE-C7K KRASV12 cells, Alamar Blue viability, 48 h; at 10 µM; stronger effect = higher value.
Turning to `CCCCNc1ncnc2c1cnn2-c1ccccc1`, the cytotoxicity was 61.8% (active).

Consider `Cc1ccc(C(=O)Nc2ncc(Cc3ccccc3)s2)o1`, for which the cytotoxicity is 51.3% (active).

On to `CCc1nnc(NC=C2C(=O)OC(C)(C)OC2=O)s1`, for which the cytotoxicity was -7.7% (inactive).

As to `O=C1CN(C(=O)c2ccc(Br)o2)C(c2ccccc2)c2cc(F)ccc2N1` (stereo not drawn), the cytotoxicity is 3% (inactive).

As to `N#CCSc1nnc2c(Cl)cc(Cl)cn12`, the cytotoxicity is 7.2% (inactive).

Consider `CC(C)c1ccc(OC(=O)NCCO)cc1`, for which the cytotoxicity was -6.6% (inactive).

On to `O=C1c2[nH]nc(-c3ccccc3O)c2C(c2ccccc2)N1Cc1ccco1` (stereo not drawn), for which the cytotoxicity is 32.3% (inactive).

With `CC(=NCc1ccccc1)C1=C(O)COC1=O`, the cytotoxicity is -6% (inactive).

Turning to `COC(=O)c1cc(N2C(=O)C3C(C2=O)C2(C)C=CC3(C)O2)ccc1Cl` (stereo not drawn), the cytotoxicity was 8% (inactive).

In the case of `COC(=O)C1CCN(Cc2cc(=O)oc3cc(OC)ccc23)CC1`, the cytotoxicity was -31.4% (inactive).

As to `O=C(c1cc(-c2ccccc2)nc2ccccc12)N1CCN(c2ccccn2)CC1`, the cytotoxicity was 27.1% (inactive).

As for `Cc1ccc2cccc(OCC(=O)NCc3ccco3)c2n1`, the cytotoxicity is -8.8% (inactive).

With `CCN(CC)C(=O)Oc1ccc2c(=O)c(-c3ccc(OC)cc3)c(C)oc2c1`, the cytotoxicity is 4.7% (inactive).

In the case of `O=C(Nc1ccccc1-c1nc2ccccc2o1)c1ccc2c(c1)OCCO2`, the cytotoxicity was 79% (active).

As to `Cc1cc(C)c2c(CC(=O)NCc3ccco3)coc2c1`, the cytotoxicity is 5.6% (inactive).

On to `Cc1nnc(NC(=O)C2CCN(c3cnccn3)CC2)s1`, for which the cytotoxicity was -12.6% (inactive).

As to `Cc1ccc(O)c(C(=O)c2cnc3c(c2)CN(CCC(C)C)C(=O)N3)c1`, the cytotoxicity is -6% (inactive).

On to `Cc1cccc(N2CCN(C(=O)C3CCCN(S(=O)(=O)c4cccc5cccnc45)C3)CC2)c1C` (stereo not drawn), for which the cytotoxicity was 24.5% (inactive).

Regarding `O=C(NC1CCCCC1)c1ccc(S(=O)(=O)NCc2ccco2)cc1`, the cytotoxicity is -0.5% (inactive).

As for `CCn1c2ccccc2c2cc(C3C(C#N)=C(N)OC4=C3C(=O)CC(C)(C)C4)ccc21` (stereo not drawn), the cytotoxicity was -10.7% (inactive).

Consider `COc1cc(S(=O)(=O)n2nnc3ccccc32)c(OC)cc1Cl`, for which the cytotoxicity is 59.1% (active).

In the case of `c1cc2c(cc1Nc1nc(-c3ccc4c(c3)OCO4)cs1)OCCO2`, the cytotoxicity is 56.7% (active).

Turning to `COc1ccc(OC)c(NS(=O)(=O)c2ccc(SC)cc2)c1`, the cytotoxicity was 30.3% (inactive).

For `CCOC(=O)c1ccccc1NC(=O)CN(c1ccccc1OC)S(C)(=O)=O`, the cytotoxicity was -1.1% (inactive).

`COc1cccc(C2=CC(c3ccccc3)n3nnnc3N2)c1` (stereo not drawn): the cytotoxicity is 43.2% (inactive).

On to `COc1ccc(C(=O)c2coc3ccc(O)c(CN4CCCCC4)c23)cc1`, for which the cytotoxicity is 16.8% (inactive).

Take `Cc1nc(NCC2CCCO2)c2nnn(Cc3ccccc3)c2n1` (stereo not drawn): the cytotoxicity was -0.3% (inactive).

`CN(C)c1ccc(NC(=O)CN2CCC(C(=O)c3ccc(F)cc3)CC2)cc1`: the cytotoxicity was 10.1% (inactive).
